11 molecules from ChEMBL document CHEMBL3988442, “University of Dundee, Small-Polar-MMV Screening Library” (2021) can be followed below.

Several values for one entry are separate records, joined by “and”; a condition that tells them apart may be missing. Identical values can stand only once. For some of these results: Entries with a potency or affinity are not part of this list.

Holding throughout (set-up): scale not given: direction of the effect not stated beside the values
Experiment [1] concerns the target Protein translocase subunit SecA (Escherichia coli (strain K12)) (UniProt P10408). Description: Assay to Identify E. coli SecA ATPase Inhibitors. Particulars: 30 µM. The class given is functional.
For experiment [2], the target named is T1, Ubiquitin-activating enzyme e1, putative (Leishmania donovani (strain BPK282A1)) (UniProt E9BSI1).
T1 sequence (whole entry): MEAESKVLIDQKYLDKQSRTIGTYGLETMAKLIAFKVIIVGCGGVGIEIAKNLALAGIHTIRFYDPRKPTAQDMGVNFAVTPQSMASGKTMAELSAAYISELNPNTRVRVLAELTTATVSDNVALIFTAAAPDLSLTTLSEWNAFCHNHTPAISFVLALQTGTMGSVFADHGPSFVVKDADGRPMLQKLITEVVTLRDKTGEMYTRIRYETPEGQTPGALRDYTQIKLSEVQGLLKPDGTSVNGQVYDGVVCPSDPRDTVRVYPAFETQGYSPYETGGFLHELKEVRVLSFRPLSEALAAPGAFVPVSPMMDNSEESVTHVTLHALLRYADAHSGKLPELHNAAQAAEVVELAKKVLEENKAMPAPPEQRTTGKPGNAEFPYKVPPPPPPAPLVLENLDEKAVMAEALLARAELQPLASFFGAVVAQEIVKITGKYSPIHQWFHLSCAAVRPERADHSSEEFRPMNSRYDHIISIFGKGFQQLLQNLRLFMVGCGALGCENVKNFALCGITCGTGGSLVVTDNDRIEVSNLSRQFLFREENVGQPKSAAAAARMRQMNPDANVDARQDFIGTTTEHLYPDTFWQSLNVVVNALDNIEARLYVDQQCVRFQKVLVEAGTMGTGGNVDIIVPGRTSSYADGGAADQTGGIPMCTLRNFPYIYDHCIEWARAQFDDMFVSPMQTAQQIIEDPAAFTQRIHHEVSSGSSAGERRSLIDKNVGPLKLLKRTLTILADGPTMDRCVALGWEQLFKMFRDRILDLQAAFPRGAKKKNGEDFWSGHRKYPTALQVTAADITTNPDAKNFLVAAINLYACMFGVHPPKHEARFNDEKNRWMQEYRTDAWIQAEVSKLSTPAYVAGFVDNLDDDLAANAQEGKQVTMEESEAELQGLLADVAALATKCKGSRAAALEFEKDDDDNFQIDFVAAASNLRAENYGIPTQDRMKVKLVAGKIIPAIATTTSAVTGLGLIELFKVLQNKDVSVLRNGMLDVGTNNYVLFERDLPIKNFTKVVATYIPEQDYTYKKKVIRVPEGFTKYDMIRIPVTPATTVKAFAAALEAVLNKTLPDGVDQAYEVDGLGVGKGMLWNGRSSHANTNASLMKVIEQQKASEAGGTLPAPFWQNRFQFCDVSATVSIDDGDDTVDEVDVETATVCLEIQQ
The experiment in a line: Leishmania donovani Ubiquitin Activating Enzyme (LdE1). Type of experiment: functional. To be noted: 30 µM.

Experiment [3] deals with Sialic acid-binding Ig-like lectin 9 (Homo sapiens) (UniProt Q9Y336). Description: Hs-Siglec9 ALPHAscreen SOP 20170721. Particulars: 10 µM. Background: In Alpha technology, singlet oxygen from a donor bead excites a nearby acceptor bead.
Chain of Sialic acid-binding Ig-like lectin 9 (Homo sapiens) (Q9Y336 whole entry): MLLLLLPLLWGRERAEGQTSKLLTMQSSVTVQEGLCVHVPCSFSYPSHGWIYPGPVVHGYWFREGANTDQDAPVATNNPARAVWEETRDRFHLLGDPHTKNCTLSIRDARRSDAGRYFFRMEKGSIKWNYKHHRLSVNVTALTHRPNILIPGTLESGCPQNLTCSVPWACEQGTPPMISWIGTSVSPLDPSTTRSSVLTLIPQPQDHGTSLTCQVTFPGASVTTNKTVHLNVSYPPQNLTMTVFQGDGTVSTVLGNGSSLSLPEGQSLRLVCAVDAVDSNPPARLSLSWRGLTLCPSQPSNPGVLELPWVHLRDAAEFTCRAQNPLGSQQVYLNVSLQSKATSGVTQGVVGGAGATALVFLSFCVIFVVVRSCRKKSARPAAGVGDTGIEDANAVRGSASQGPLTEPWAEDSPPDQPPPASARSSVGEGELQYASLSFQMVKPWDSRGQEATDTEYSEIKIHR
The next experiment has as its system Trypanosoma cruzi. Description: Trypanosoma cruzi phosphomannomutase and mannose-1-phosphate guanylyltransferase assay. Type of experiment: functional. Particulars: 10 µM.
Experiment [4] addresses T2, Arginase-2, mitochondrial (Homo sapiens) (UniProt P78540).
T2 sequence (whole entry): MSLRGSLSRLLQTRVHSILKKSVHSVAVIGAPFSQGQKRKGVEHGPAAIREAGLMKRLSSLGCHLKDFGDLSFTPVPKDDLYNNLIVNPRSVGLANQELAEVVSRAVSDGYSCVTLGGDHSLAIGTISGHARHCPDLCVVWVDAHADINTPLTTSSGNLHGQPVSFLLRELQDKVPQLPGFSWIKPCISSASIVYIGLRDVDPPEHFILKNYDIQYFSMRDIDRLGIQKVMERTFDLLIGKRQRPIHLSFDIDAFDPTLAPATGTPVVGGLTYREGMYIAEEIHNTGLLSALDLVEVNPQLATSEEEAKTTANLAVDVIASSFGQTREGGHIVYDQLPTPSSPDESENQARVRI
Description: in vitro enzyme assay to detect the production of urea directly proportional to the activity of Arginase II. Note: in the data most compounds retested in dose-response had high values. Type of experiment: functional. To be noted: 33.3 µM.

The target in experiment [5] is T3, Proteasome subunit beta (Trypanosoma cruzi) (UniProt O96673).
T3 sequence (whole entry): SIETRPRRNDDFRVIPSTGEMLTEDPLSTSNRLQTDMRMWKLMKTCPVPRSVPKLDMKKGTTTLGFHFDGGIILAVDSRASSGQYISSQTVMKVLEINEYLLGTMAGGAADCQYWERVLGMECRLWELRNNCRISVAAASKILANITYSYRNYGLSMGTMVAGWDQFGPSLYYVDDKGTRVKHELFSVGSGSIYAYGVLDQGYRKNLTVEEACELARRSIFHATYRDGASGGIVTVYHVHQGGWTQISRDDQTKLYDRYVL
The experiment in a line: Trypanosoma cruzi proteasome chymotrypsin-like activity (TcProtChymo) assay. Note: in the data most compounds retested in dose-response had high values. The class given is functional. Particulars: 9.37 µM.

The species named for another experiment is Homo sapiens. The experiment in a line: To identify inhibition of the IFN signalling (Jak-Stat) pathway via expression of an eGFP reporter gene under the control of an IFN-stimulated response element (ISRE) containing MxA promoter. To be noted: 30 µM. The class given is functional. For orientation: Reporter assays use an easily measured gene product as a stand-in for the process of interest.

Experiment [6] concerns the target T4, Tyrosyl-tRNA synthetase, putative (Trypanosoma cruzi (strain CL Brener)) (UniProt Q4DSP6).
T4 sequence (whole entry): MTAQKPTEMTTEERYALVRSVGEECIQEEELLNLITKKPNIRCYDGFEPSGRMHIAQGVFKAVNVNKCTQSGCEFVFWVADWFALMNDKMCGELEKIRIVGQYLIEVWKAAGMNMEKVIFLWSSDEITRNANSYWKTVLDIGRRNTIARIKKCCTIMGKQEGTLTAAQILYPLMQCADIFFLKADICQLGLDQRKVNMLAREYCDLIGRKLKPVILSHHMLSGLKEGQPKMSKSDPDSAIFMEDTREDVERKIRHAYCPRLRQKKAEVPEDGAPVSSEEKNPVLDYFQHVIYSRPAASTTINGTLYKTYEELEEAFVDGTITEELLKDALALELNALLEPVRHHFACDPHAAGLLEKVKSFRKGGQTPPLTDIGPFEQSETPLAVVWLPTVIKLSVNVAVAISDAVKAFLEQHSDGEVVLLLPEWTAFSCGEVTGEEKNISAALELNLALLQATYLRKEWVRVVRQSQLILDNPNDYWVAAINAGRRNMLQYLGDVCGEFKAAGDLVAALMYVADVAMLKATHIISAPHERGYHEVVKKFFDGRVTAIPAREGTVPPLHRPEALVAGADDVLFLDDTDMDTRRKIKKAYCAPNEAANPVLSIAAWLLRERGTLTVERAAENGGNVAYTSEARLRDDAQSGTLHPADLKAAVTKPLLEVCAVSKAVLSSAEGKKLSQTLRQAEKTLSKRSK
The experiment in a line: Trypanosoma cruzi tyrosyl tRNA synthetase (TcYRS) _High Tyrosine SOP. Note: in the data most compounds retested in dose-response had high values. Type of experiment: functional. Particulars: 30 µM.

The target in experiment [7] is T4, Tyrosyl-tRNA synthetase, putative (Trypanosoma cruzi (strain CL Brener)). Description: Trypanosoma cruzi tyrosyl tRNA synthetase (TcYRS) SOP. Type of experiment: functional. To be noted: 30 µM.
Experiment [8] concerns the target Chromo domain-containing protein 1 (Saccharomyces cerevisiae (strain ATCC 204508 / S288c) (Baker's yeast)) (UniProt P32657). Description: ScCHD-1 Enzyme Inhibition Assay. Note: in the data most compounds retested in dose-response had high values. Type of experiment: functional. Particulars: 30 µM.
For the next experiment, the system named is N/A. The experiment in a line: Trypanosoma cruzi proteasome luciferase counter-screen. The class given is functional. To be noted: 9.37 µM. On the technique in general: A counterscreen serves to expose hits that act by an unwanted route or on another target.

Chain of Protein translocase subunit SecA (Escherichia coli (strain K12)) (P10408 whole entry): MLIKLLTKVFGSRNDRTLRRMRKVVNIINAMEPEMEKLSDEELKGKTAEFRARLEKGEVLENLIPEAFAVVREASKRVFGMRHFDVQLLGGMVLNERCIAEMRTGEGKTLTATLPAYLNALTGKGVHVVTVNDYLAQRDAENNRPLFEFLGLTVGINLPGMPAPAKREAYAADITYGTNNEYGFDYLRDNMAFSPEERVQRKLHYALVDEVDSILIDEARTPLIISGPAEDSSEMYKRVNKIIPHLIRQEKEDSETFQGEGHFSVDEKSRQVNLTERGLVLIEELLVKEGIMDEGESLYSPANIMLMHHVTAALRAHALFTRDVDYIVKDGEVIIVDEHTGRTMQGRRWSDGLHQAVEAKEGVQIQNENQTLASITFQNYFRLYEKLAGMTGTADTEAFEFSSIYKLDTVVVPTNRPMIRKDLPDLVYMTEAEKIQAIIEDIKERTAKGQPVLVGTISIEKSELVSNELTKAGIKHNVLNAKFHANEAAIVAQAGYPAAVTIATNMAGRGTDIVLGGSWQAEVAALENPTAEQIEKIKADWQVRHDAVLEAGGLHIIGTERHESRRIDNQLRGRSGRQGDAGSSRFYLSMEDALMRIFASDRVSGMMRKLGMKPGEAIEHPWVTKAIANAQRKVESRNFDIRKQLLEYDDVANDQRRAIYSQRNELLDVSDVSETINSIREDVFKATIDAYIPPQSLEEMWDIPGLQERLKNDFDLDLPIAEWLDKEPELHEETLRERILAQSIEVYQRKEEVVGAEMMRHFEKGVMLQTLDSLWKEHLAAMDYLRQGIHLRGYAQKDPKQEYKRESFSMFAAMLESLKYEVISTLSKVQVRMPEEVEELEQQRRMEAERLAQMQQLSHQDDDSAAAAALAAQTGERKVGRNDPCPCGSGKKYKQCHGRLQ
Chain of Chromo domain-containing protein 1 (Saccharomyces cerevisiae (strain ATCC 204508 / S288c) (Baker's yeast)) (P32657 whole entry, the tested form may be a part): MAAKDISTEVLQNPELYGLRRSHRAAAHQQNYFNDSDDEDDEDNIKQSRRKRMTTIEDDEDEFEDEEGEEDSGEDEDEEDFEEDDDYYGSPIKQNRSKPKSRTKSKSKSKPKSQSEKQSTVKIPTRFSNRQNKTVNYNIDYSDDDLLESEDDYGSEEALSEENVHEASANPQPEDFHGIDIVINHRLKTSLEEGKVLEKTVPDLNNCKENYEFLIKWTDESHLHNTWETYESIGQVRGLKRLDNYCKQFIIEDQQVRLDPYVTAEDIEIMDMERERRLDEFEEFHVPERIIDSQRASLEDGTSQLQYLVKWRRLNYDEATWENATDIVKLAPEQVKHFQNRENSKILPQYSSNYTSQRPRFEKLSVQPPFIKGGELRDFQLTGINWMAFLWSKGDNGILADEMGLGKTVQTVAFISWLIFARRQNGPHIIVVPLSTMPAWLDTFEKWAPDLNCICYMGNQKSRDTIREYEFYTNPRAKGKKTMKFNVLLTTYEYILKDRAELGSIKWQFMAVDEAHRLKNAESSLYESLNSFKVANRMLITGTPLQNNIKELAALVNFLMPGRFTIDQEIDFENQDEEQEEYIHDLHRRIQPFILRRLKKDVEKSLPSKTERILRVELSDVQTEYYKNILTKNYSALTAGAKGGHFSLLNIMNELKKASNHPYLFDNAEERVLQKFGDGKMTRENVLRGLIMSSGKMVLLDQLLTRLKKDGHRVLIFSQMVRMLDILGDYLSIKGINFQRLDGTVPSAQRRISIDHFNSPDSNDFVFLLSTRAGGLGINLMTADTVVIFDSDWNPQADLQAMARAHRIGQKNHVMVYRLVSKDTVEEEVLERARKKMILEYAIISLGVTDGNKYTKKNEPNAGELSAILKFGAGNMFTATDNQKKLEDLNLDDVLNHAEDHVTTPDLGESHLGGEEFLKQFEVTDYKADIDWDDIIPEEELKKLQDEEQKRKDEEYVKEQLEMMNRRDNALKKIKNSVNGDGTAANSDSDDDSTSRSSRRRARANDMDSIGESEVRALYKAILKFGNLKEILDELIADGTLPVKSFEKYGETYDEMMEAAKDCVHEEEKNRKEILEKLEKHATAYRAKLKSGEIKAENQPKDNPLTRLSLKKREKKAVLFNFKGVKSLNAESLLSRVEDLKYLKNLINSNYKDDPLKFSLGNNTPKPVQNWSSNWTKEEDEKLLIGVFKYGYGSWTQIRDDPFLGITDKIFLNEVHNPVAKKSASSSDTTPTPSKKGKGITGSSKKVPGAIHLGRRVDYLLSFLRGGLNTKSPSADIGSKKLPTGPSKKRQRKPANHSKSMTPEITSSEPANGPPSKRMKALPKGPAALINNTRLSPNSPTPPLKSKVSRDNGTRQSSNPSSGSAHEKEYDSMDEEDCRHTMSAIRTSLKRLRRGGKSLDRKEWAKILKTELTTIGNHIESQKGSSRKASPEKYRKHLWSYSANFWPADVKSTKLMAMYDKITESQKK

On to `Cn1ccc2ccc(C(=O)N3CCN(C(=O)N4CCOCC4)CC3)cc21`, for which the Percent Effect in experiment [1] is -5.67%; in [2], 24.3%; in experiment [3], 12.2%; with Trypanosoma cruzi, 9.6%; in experiment [4], 3.85%; in [5], 13.2%. In addition, the Percent Effect in the experiment filed under Homo sapiens is 14.4%; in experiment [6], 9.04%; in [7] it was 17.1%; in experiment [8], -1.13%.

In the case of `Cc1nnc(NC(=O)CN2CCCC(Cn3cncn3)C2)s1` (centres undefined), the Percent Effect is -3.75% in experiment [1]; 10.7% in experiment [2]; 7.25% in experiment [3]; 1.41% in the experiment on Trypanosoma cruzi; 6.21% in experiment [4]; 12.3% in experiment [5]. In addition, the Percent Effect in the experiment listed under Homo sapiens was -17.8%; in experiment [6], 5.79%; in [7] it was 10.3%; in experiment [8], -8.83%.

In the case of `OCC1CCCCN1c1ccc(-c2nc(-c3ccccc3F)no2)cn1` (centres undefined), the Percent Effect in experiment [1] is -2.19%; in [2], -5.41%; in experiment [3], 7.51%; in the experiment with Trypanosoma cruzi, 5.14%; in [4], 16.4%; in the experiment listed under Homo sapiens, 1.31%. Moreover, the results for the Percent Effect in experiment [6], in [7] and in experiment [8] were -0.532%, 4.88% and 86.3%, respectively.

For `CCCN(C(=O)COC)c1nc2c(s1)CCc1c-2cnn1C`, the Percent Effect was 6.68% in experiment [1]; 52% in experiment [2]; 21% in experiment [3]; -3.16% with Trypanosoma cruzi; 23.9% in [4]; 2.79% in [5]. The Percent Effect in the experiment filed under Homo sapiens was 17.9%; in experiment [6], -13.8%; in experiment [7], -15%; in experiment [8], -18.2%.

As to `COc1ccccc1OC1CCN(Cc2cnc(N(C)C)nc2)CC1`, the Percent Effect was -8.85% in [1]; 0% in [2]; 3.25% in [3]; -1.84% in the experiment with Trypanosoma cruzi; -3.15% in [4]; 13.7% and 17.2% in the experiment with N/A. In addition, the Percent Effect in the experiment filed under Homo sapiens was 1.97%; in experiment [6] it was 3.72%; in [7], 9.76%; in experiment [8], -4%.

On to `COC(=O)C1CCN(C(=O)c2ccc(NS(C)(=O)=O)c(C)c2)CC1`, for which the Percent Effect in experiment [1] was -3.21%; in experiment [2], -5.41%; in experiment [3] it was -1.94%; with Trypanosoma cruzi, -2.04%; in experiment [4], -0.35%; in experiment [5], 10.3%. The Percent Effect in the experiment filed under Homo sapiens is -0.596%; in experiment [6], 3.72%; in experiment [7], 0%; in experiment [8] it was 0.629%.

Consider `CC(=O)N(Cc1noc(C)n1)C1CCN(CCOc2ccccc2)C1` (centres undefined), for which the Percent Effect in [1] is -2.68%; in experiment [2] it was 13%; in experiment [3] it was 0.712%; in the experiment on Trypanosoma cruzi, -1.68%; in experiment [4] it was -0.615%; in experiment [5] it was 17.9%. In addition, the Percent Effect was -1.33% in the experiment listed under Homo sapiens, 7.84% in experiment [6], 21.2% in experiment [7] and -7.28% in [8].

For `CC(Nc1cccc(CN2CCOC2=O)c1)C(=O)NC(N)=O` (centres undefined), the Percent Effect in [1] was -7.02%; in [2], 15.4%; in experiment [3], -17.4%; in the experiment with Trypanosoma cruzi, 13.1%; in experiment [4] it was -4.1%; in [5], 7.76%. Moreover, the Percent Effect in the experiment filed under Homo sapiens was determined as 15.9%; in experiment [6], 8.13%; in [7] it was 18.1%; in [8], 17.9%.

With `CNC(=O)CN(C)c1nc(-c2ccncc2)nc2c1CCN(C(C)=O)C2`, the Percent Effect is -7.13% in experiment [1]; 0% in [2]; 0.927% in experiment [3]; -1.07% with Trypanosoma cruzi; 2.45% in experiment [4]; 9.59% in experiment [5]. Moreover, the Percent Effect was -4.34% in the experiment listed under Homo sapiens, 1.6% in experiment [6], 7.32% in experiment [7] and -3.67% in experiment [8].

As to `O=C(c1ccco1)N1CCC2(CC1)C(=O)NCCN2CC1CC1`, the Percent Effect was -7.74% in experiment [1]; 1.3% in experiment [2]; -3.06% in [3]; -8.08% in the experiment on Trypanosoma cruzi; -4.05% in experiment [4]; 15.1% in experiment [5]. Also, the Percent Effect is 8.56% in the experiment listed under Homo sapiens, 1.58% in [6], -2.56% in experiment [7] and -1.19% in experiment [8].

Take `O=C(c1ccc(F)cc1F)N1C[C@@H](O)[C@H](N2CCOCC2)C1`: the Percent Effect in experiment [1] was -1.31%; in [2], 20%; in experiment [3], -7.22%; with Trypanosoma cruzi it was -0.789%; in [4], -3.1%; in experiment [5], 17.9%. The Percent Effect in the experiment filed under Homo sapiens was 2.56%; in experiment [6], 1.06%; in experiment [7] it was 17.5%; in experiment [8], -25.9%.
